The values below come from PubChem BioAssay AID1345085 (National Center for Advancing Translational Sciences (NCATS), 2018).

Each structure is given as a SMILES string. Records with an inconclusive call do not appear. Calls of active or inactive are those of the source. The call rests on the fitted dose curve; in most records, active means well fitted cell-killing curve with a large enough effect; inconclusive means small, poorly fitted or top-dose-only effect, or effect the other way; inactive means no such curve, though single readings can be large or run the other way.
Potency means the concentration at half of the fitted maximal effect.

The test has as its system Es-2. Kind of test: Confirmatory qHTS for gynecologic anti-cancer compounds from libraries of approved drugs and bioactive compounds. Further: nearly all actives have a fitted effect of over 55% in size. To be noted: gynecologic cancer cell panel viability, ATPlite luminescence, 48 h; series mostly up to 57.6 µM. Put shortly:
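ATP-based luminescent viability (ATPlite) after 48 h drug treatment at 37 °C, 5% CO2, across 57.5 uM–0.977 nM in 1:3 steps. Cells seeded at 1,000 per well 16 h beforehand; IC50 values computed, HEK 293T as selectivity control.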
(qHTS replaces the single test concentration by a dilution series.)
As to `OC[C@H]1O[C@@H](n2cnc3c(=S)nc[nH]c32)[C@H](O)[C@@H]1O`, the Potency is 4.85 µM (active).
Turning to `O=c1c2ccccc2nc2n1CCc1c-2[nH]c2ccccc12`, the Potency entry is “inactive”.
For the compound `Fc1cc(-c2cccc3ncc(-c4cnn(C5CCNCC5)c4)nc23)cc(F)c1CN1CCOCC1`, the Potency is 21.7 µM (active).
The value for `NS(=O)(=O)c1ccc(Nc2nc(OCC3CCCCC3)c3[nH]cnc3n2)cc1` was “inactive”; that for `Cc1cc(C(C)Nc2ccccc2C(=O)O)c2nc(N3CCOCC3)cc(=O)n2c1` (configuration not stated) was “inactive”.
Next, `CN(C)CCC(CSc1ccccc1)Nc1ccc(S(=O)(=O)NC(=O)c2ccc(N3CCN(Cc4ccccc4-c4ccc(Cl)cc4)CC3)cc2)cc1[N+](=O)[O-]` (configuration not stated): 4.85 µM (active); `COc1cc2c(NC3CCN(C(C)C)CC3)nc(C3CCCCC3)nc2cc1OCCCN1CCCC1`: 12.2 µM (active).
With `Cc1cnc(Nc2ccc(F)cc2Cl)nc1-c1c[nH]c(C(=O)NC(CO)c2cccc(Cl)c2)c1` (configuration not stated), the Potency entry is “inactive”.
Turning to `Cc1cc(SCc2sc(-c3ccc(C(F)(F)F)cc3)nc2C)ccc1OCC(=O)O`, the Potency result was “inactive”.
For `CN1C(=O)C(Cc2c[nH]c3ccccc23)NC1=S` (configuration not stated), the Potency entry was “inactive”.
Regarding `O=C(c1ccc(F)c(F)c1Nc1ccc(I)cc1F)N1CC(O)([C@@H]2CCCCN2)C1`, the Potency is 17.2 µM (active).
As to `O=C(NOC[C@H](O)CO)c1ccc(F)c(F)c1Nc1ccc(I)cc1F`, the Potency was 0.344 µM (active).
`COc1cc(F)c(F)c(Nc2ccc(I)cc2F)c1NS(=O)(=O)C1(CC(O)CO)CC1` (configuration not stated): the Potency was 3.85 µM (active).
The value for `CS(=O)(=O)c1ccc(-c2cnc(N)c(C(=O)Nc3ccccc3)n2)cc1` was “inactive”; that for `C[C@@H](Oc1cc(-c2cnn(C3CCNCC3)c2)cnc1N)c1c(Cl)ccc(F)c1Cl` was 15.3 µM (active); that for `COC(C(=O)N1Cc2[nH]nc(NC(=O)c3ccc(N4CCN(C)CC4)cc3)c2C1)c1ccccc1` (configuration not stated) was “inactive”.
Consider `Cc1cc(CN2CCN(c3c(Br)cnc4nc(-c5ccc(N6CCN(C)CC6)cc5)[nH]c34)CC2)no1`, for which the Potency was 7.69 µM (active).
On to `Cc1[nH]c2ccccc2c1CCNCc1ccc(/C=C/C(=O)NO)cc1`, for which the Potency is 0.172 µM (active).
With `CCN1CCN(Cc2ccc(-c3cc4c(NC(C)c5ccccc5)ncnc4[nH]3)cc2)CC1` (configuration not stated), the Potency was 27.3 µM (active).
The value for `FC(F)(F)c1ccc(/C=C/c2nc(COc3ccc(CCCCn4ccnn4)cc3)co2)cc1` was 24.3 µM (active); that for `CC(C)C[C@H](NC(=O)[C@H](Cc1ccccc1)NC(=O)c1cnccn1)B(O)O` was 0.0611 µM (active).
Regarding `Nc1ccccc1NC(=O)c1ccc(CNC(=O)OCc2cccnc2)cc1`, the Potency was 7.69 µM (active).
For `CN1CCN(Cc2ccc(NC(=O)Nc3ccc(Oc4cc(NC(=O)C5CC5)ncn4)cc3)cc2C(F)(F)F)CC1`, the Potency was 0.544 µM (active).
In the case of `CN1CCN(c2ccc(OC(F)(F)F)c(Nc3ncc4c(n3)-c3c(c(C(N)=O)nn3CCO)CC4)c2)CC1`, the Potency was 0.217 µM (active).
In the case of `C[C@]12CCC(=O)C=C1CC[C@@H]1[C@@H]2[C@@H](O)C[C@@]2(C)[C@H]1CC[C@]2(O)C(=O)CO`, the Potency result was “inactive”.
Take `CCCCc1nc2cc(/C=C/C(=O)NO)ccc2n1CCN(CC)CC`: the Potency was 1.09 µM (active).
Next, `Cc1nc(N)ncc1-c1nc(N2CCOCC2)c2sc(C(C)(C)O)cc2n1`: “inactive”; `Cc1ccc(C(=O)Nc2ccc(CN3CCN(C)CC3)c(C(F)(F)F)c2)cc1C#Cc1cnc2cccnn12`: 6.11 µM (active).
Regarding `CC[C@@]1(O)C(=O)OCc2c1cc1n(c2=O)Cc2cc3cc(O)ccc3nc2-1`, the Potency was 0.0544 µM (active).
Turning to `Cn1c(=O)c(-c2c(Cl)cccc2Cl)cc2cnc(Nc3cccc(C(=O)O)c3)nc21`, the Potency was 2.73 µM (active).
On to `CC1=C(CO)C(=O)O[C@@H]([C@@H](C)[C@H]2CC[C@H]3[C@@H]4C[C@H]5O[C@]56[C@@H](O)C=CC(=O)[C@]6(C)[C@H]4CC[C@]23C)C1`, for which the Potency is 2.66 µM (active).
`Cc1ccc(C(=O)Nc2ccc(CN3CCN(C)CC3)c(C(F)(F)F)c2)cc1C#Cc1cnc2[nH]ncc2c1`: the Potency is 0.306 µM (active).
With `O=c1c(-c2ccc(O)cc2)coc2cc(O)cc(O)c12`, the Potency is 17.2 µM (active).
On to `CCCCN(CCCC)CC(O)c1cc(Cl)cc2c1-c1ccc(Cl)cc1/C2=C/c1ccc(Cl)cc1` (configuration not stated), for which the Potency result is “inactive”.
As for `NC(=O)Nc1cc(-c2cccc(F)c2)sc1C(=O)NC1CCCNC1` (configuration not stated), the Potency was 0.344 µM (active).
`CCN(CC)CCOc1ccc(/C(=C(\Cl)c2ccccc2)c2ccccc2)cc1`: the Potency is 398 µM (active).
With `Cn1cnc([N+](=O)[O-])c1Sc1ncnc2nc[nH]c12`, the Potency is 15.3 µM (active).
